Experimental data taken from PubChem BioAssay (NCI).
This is part of a sample that, as a whole, favours compounds with a hit. Of some 79,000 tested, about 15% had one in any assay. Rule as the data show it: active = growth inhibition above about 70%; inactive = the rest.

Experiments:
[1] = NCI Yeast Anticancer Drug Screen. Data for the rad50 strain (AID 155);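 also: 0% = growth of vehicle-only cultures of the same strain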; settings: S. cerevisiae rad50 strain growth inhibition, stronger effect = higher value; at 50.0 µM unless noted
In short: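 Cells are treated with compound, grown, and their growth is then scored against vehicle-only cultures of the same repair-deficient yeast strain.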

[2] = NCI Yeast Anticancer Drug Screen. Data for the mec2-1 strain (AID 157); settings: S. cerevisiae mec2-1 strain, stronger effect = higher value; at 50.0 µM unless noted
In short: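 Yeast mec2-1 mutant treated with compound. Readout: growth inhibition vs vehicle controls.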

[3] = NCI Yeast Anticancer Drug Screen. Data for the sgs1 mgt1 strain (AID 161);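 also: 0% = growth of cultures given vehicle only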; settings: S. cerevisiae sgs1 mgt1 strain, stronger effect = higher value; at 50.0 µM unless noted
In short: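 Read-out: growth inhibition vs vehicle controls. Cells: mutant yeast strain deficient in DNA damage repair.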

[4] = NCI Yeast Anticancer Drug Screen. Data for the cln2 rad14 strain (AID 165);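 also: 0% = growth equal to vehicle treated cultures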; settings: S. cerevisiae cln2 rad14 strain, stronger effect = higher value; at 50.0 µM unless noted
In short: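 cln2 rad14 yeast strain; compound exposure; growth inhibition read vs vehicle controls.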

[5] = NCI Yeast Anticancer Drug Screen. Data for the bub3 strain (AID 167); settings: S. cerevisiae bub3 mutant strain, stronger effect = higher value; at 50.0 µM unless noted
In short: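 Part of a panel of yeast mutants defective in DNA damage repair or cell cycle regulation. Each strain is grown with compound, and inhibition is calculated relative to solvent-treated cultures.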

[6] = NCI Yeast Anticancer Drug Screen. Data for the mlh1 rad18 strain (AID 175); settings: S. cerevisiae mlh1 rad18 strain growth inhibition, stronger effect = higher value; at 50.0 µM unless noted
In short: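 Yeast w/ defined DNA-repair lesions; compound exposure; growth vs vehicle controls → % inhibition.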

Measured: growth inhibition

COc1ccc(C2=C(c3ccccc3)C(=O)C3(c4ccccc4)CC23c2ccc(OC)cc2)cc1 (stereo not drawn)
inactive: [1] -1.25% | [2] 17.6% | [3] 15.5% | [4] 1.85% | [5] 1.15% | [6] 4.7%

C=CCCCCCCCCCCCCCCCC
inactive: [1] -24% | [2] -49% | [3] -23.1% | [4] -13.2% | [5] -27.6% | [6] -9.2%

CC(=O)C[N+](C)(C)C
inactive: [1] -12.9% | [2] -17.1% | [3] -14.8% | [4] -7.45% | [5] -20.8% | [6] 12.7%
